D1 antagonist: Antagonist of Human D 1 Dopamine Receptor: qHTS | D(1A) dopamine receptor (Homo sapiens), P21728 | HEK293 TREx D1 cells, calcium flux, dopamine EC80; stronger effect = lower value | activity change, negative = inhibition, % at 10 µM | hit rate 3.2% among 360,000; in the data active = activity change below about -30%; also: % is scaled to controls: 0 for no effect and ±100 for the full control effect
Target sequence (P21728 whole entry, looked up): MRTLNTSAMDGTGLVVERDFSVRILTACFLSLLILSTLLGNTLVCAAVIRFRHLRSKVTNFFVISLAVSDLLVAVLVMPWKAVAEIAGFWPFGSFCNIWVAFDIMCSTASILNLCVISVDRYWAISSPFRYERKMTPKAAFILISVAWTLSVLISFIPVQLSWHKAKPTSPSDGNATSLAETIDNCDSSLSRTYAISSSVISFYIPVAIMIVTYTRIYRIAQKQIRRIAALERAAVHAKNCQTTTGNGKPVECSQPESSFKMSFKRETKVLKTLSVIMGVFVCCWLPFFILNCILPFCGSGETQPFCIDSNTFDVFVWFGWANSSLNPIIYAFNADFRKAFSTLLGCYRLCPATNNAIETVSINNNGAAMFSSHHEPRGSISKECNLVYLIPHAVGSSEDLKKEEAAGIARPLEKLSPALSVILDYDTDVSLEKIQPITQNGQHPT
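Tetracycline-induced HEK293 Trex D1 cells, force-coupled to calcium, dye-loaded; compounds added and read 180 s, then EC80 dopamine added and calcium flux tracked kinetically another 180 s.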
D1 ag: Allosteric Agonists of the Human D1 Dopamine Receptor: qHTS; HEK293 T-REx D1 cells, calcium flux, agonist mode; activation, % at 2 µM; hit rate 1% among 360,000; AID 504660, 2011; in the data active = activation above about 30%; also: 0% is about no effect
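Agonism was scored from calcium flux recorded over 180 s (1 read/s) after pintool compound addition, following a 10-cycle baseline. Cells were inducible force-coupled HEK293 TREx D1, plated overnight at 30 C and loaded with no-wash calcium dye.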
D3 antag: qHTS of D3 Dopamine Receptor Antagonist: qHTS; D3R cells, DiscoveRx beta-arrestin luminescence, antagonist mode; stronger effect = lower value; max response, negative = inhibition, %; hit rate 2.5% among 360,000; AID 652054, 2013; in the data active = max response below about -50%; inconclusive = no clear call, values can overlap the other calls; also: % is scaled to controls: 0 for no effect and ±100 for the full control effect
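Cells expressing the human receptor were seeded at 1500 cells/well, incubated overnight at 37 degrees C in 5% CO2, then exposed to library compounds with dopamine controls for 90 minutes at 37 degrees C before luminescent detection.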
D3 ag: qHTS of D3 Dopamine Receptor Agonist: qHTS | max activation, % | D(3) dopamine receptor (Homo sapiens), P35462 | D3R DiscoveRx beta-arrestin cells, luminescence, 90 min | hit rate 0.58% among 410,000 | AID 652048, 2013; in the data active = max activation above about 30%; also: 0% is about no effect
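Agonist mode: compounds and dopamine controls were applied to plated cells for 90 min at 37 degrees C after an overnight attachment at 1500 cells/well. Luminescent read-out followed 30 - 60 minutes at room temperature with DiscoveRx detection reagent.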
D1 PAM: Potentiators of Human D1 Dopamine Receptor: qHTS; HEK293 TREx D1 cells, calcium flux, dopamine EC20 potentiation; potentiation, % at 10 µM; hit rate 0.036% among 360,000; in the data active = potentiation above about 30%; also: 0% is about no effect
* marks the source's active call; other numbers are inactive results; ! = not confirmed by another sample. An excerpt weighted towards active compounds, which were near 6% of everything screened.

`Cc1cc(C)c(S(=O)(=O)NCc2ccc3c(c2)cc(C)n3C)c(C)c1` gave D1 antagonist -37*, D1 ag -2, D3 antag -22, D3 ag -5 and D1 PAM -8.
O=C(Cn1ncc(Cl)c(Cl)c1=O)N1CCN(Cc2ccccc2)CC1 was read as D1 antagonist -5, D1 ag 2, D3 antag -63*, D3 ag -7 and D1 PAM -5.
CC(C)(C)N=C1NC(=NC(C)(C)C)c2ccccc21 was read as D1 antagonist -41*, D1 ag 19, D3 antag -8, D3 ag 3 and D1 PAM -2.
Screening COc1ccccc1N1C(N)=NC(N)=NC1(C)C returned D1 antagonist -7, D1 ag 1, D3 antag -53*!, D3 ag -11 and D1 PAM -2.
For COc1ccccc1NC(=O)c1nnn(Cc2ccccc2)c1NC(C)=O the results were D1 antagonist -48*, D1 ag 3, D3 antag -70*, D3 ag -6 and D1 PAM 1.
Screening COc1ccc(-n2nc(C(=O)N(C)c3cc(C)ccc3C)c3c4ccccc4n(C)c3c2=O)cc1Cl returned D1 antagonist -8, D1 ag 0, D3 ag -8 and D1 PAM 2.
`OC(COc1ccc(Br)cc1)CN1CCC(Cc2ccccc2)CC1` (centres undefined) gave D1 antagonist -43*, D1 ag 18, D3 antag inconclusive, D3 ag -13 and D1 PAM -11.
COc1cc(OC)c(NC(=O)CCn2cnc3onc(-c4ccc(F)cc4)c3c2=O)cc1Cl was read as D1 antagonist -20, D1 ag 8, D3 ag 0 and D1 PAM -5.
For NC[C@@H](O)c1ccc(O)c(O)c1 the results were D1 antagonist -24, D1 ag 3 and D1 PAM 2.
`O=C(CSc1nc2ccccc2[nH]1)c1c[nH]c2ccccc12` gave D1 antagonist 11, D1 ag 4, D3 antag -56*, D3 ag -11 and D1 PAM 2.
For CCN1CCc2c(sc(NC(=O)c3ccc(S(=O)(=O)N4CCCC(C)C4)cc3)c2C(=O)OC)C1 (centres undefined) the results were D1 antagonist 17, D1 ag -2, D3 ag -16 and D1 PAM -2.
For CCc1cccc(CC)c1NC(=O)CN1CCN(c2ccccc2)CC1 the results were D1 antagonist 0, D1 ag 3, D3 antag -76*, D3 ag -10 and D1 PAM 6.
O=C(OCC1CCCO1)c1ccc2c(c1)N(Cc1ccccc1F)C(=O)c1ccccc1S2(=O)=O (centres undefined) was read as D1 antagonist -1, D1 ag 3, D3 ag 0 and D1 PAM -5.
For CCc1ccc(CNC(=O)c2ccc(OC)c(OC3CCN(C(C)C)CC3)c2)nc1 the results were D1 antagonist -80*, D1 ag 0, D3 antag -1, D3 ag 2 and D1 PAM -13.
`CN(C(=O)COC(=O)CSc1ccc([N+](=O)[O-])cc1)c1ccccc1` gave D1 antagonist -47*, D1 ag 12, D3 antag -16 and D3 ag -9.
Screening CCc1nn(CC(=O)NC2CC2)c(=O)c2cc3c(OC)cccc3n12 returned D1 antagonist -30, D1 ag 0, D3 ag -33 and D1 PAM -7.
`Cc1cc(C)cc(Nc2cc(=O)n(C3CCCCC3)c(=O)[nH]2)c1` gave D1 antagonist -16, D1 ag 17, D3 antag -3, D3 ag -2 and D1 PAM -4.
`C#CCOCCOCCOCCNc1nc(N2CCN(C(=O)CCCCCCCCCCNC(=O)[C@H]([C@@H](C)CC)n3cc(CCCCCN)nn3)CC2)nc(N2CCN(C(=O)CCCCCCCCCCNC(=O)[C@H](CCCCN)n3cc(CCCC(=O)O)nn3)CC2)n1` gave D1 antagonist 60, D1 ag 35*, D3 antag -4, D3 ag 42* and D1 PAM 26.
For COc1ccc(CCNC(=O)c2nc(SCc3ccc(C)cc3)ncc2Cl)cc1OC the results were D1 antagonist -5, D1 ag 10, D3 ag 9 and D1 PAM -2.
Screening COC(=O)C(NS(=O)(=O)c1ccc(NC(C)=O)cc1)C(C)C (centres undefined) returned D3 antag -74* and D3 ag -34.
Screening NC(=O)CSc1ccc(S(=O)(=O)N2CCCCC2)cn1 returned D1 antagonist 7, D1 ag 41*, D3 antag -20 and D3 ag -1.
Screening O=S(=O)(c1ccccc1)c1nc(-c2ccccc2Cl)oc1NCCCN1CCOCC1 returned D3 antag -71* and D3 ag -17.
Screening Cc1ccc(C)c(NC(=O)CSc2nncn2C)c1 returned D1 antagonist -33*, D1 ag -3, D3 antag -19, D3 ag -3 and D1 PAM -5.
C[C@H](CCC(=O)O)[C@H]1CC[C@H]2[C@@H]3CC[C@@H]4C[C@H](O)CC[C@]4(C)[C@H]3C[C@H](O)[C@]12C was read as D3 antag 0 and D3 ag 12.
`O=C(NCCCN1CCN(c2ccc(F)cc2)CC1)c1cc2c(Cl)nc3ccccc3c2s1` gave D1 antagonist -9, D1 ag -1, D3 ag -8 and D1 PAM -3.
Cc1nn(Cc2cccc(C(=O)NC3CCCCC3)c2)c(C)c1Cl was read as D1 antagonist -10, D1 ag 3, D3 antag -51*, D3 ag -1 and D1 PAM 0.
Cc1ccc(S(=O)(=O)Nc2ccc3c(c2)OCCO3)cc1C was read as D1 antagonist -6, D1 ag 2, D3 antag 6, D3 ag -1 and D1 PAM -10.
For COC(=O)c1ccccc1NC(=O)Cn1c(=O)n(-c2cccc(OC)c2)c(=O)c2c(C)c(C(=O)N(C)C)sc21 the results were D1 antagonist -35*, D1 ag 19, D3 ag -10 and D1 PAM -3.
Screening O=C(OCC(=O)c1cccs1)c1ccc(NC(=O)c2ccco2)cc1 returned D1 antagonist -33*, D1 ag 7, D3 antag 28, D3 ag -7 and D1 PAM -10.
`Cc1cccc(C(=O)Nc2nnc(S(=O)(=O)N(C)Cc3ccc(Cl)cc3)s2)c1` gave D1 antagonist -13, D1 ag 2, D3 ag 3 and D1 PAM -3.

Bioassay records deposited in PubChem BioAssay by National Center for Advancing Translational Sciences (NCATS).
